Pf growth 48h: inhibits P. falciparum growth in the first generation, 48 h. P. falciparum luciferase growth in erythrocytes, 48 h. Potency, µM (series often up to 28.7 µM), for inactives: at the top dose activity change, negative = inhibition, most hits filed as inhibitors. actives 5.9% (n = 310,000); also: % is scaled to controls: 0 for no effect and ±100 for the full control effect
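Luminescence readout; reporter = integrated firefly luciferase in P. falciparum. RBC culture at 2% hematocrit, 0.1% parasitemia final, 37 C/5% CO2; decreased signal taken as growth inhibition.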
SARS PLpro yeast: blocks SARS-CoV papain-like protease in a yeast assay; S. cerevisiae expressing SARS-CoV PLpro, growth rescue; Potency, µM (doses to about 32.9 µM), inactives show top-dose activity, positive = growth rescue, most hits filed as activators; actives 0.19% (n = 330,000); calls by dose curve; also: 0% is about no effect; nearly all actives have a fitted effect of over 55% in size
Sm TGR inh: inhibitors of Schistosoma mansoni thioredoxin glutathione reductase. Q962Y6. purified TGR, DTNB reduction, TNB absorbance 405 nm. Potency, µM (doses to about 114 µM), inactives show top-dose activity change, negative = inhibition, usual class: inhibitors. actives 3% (n = 360,000); also: % is scaled to controls: 0 for no effect and ±100 for the full control effect; nearly all actives have a fitted effect of over 60% in size
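TGR 20 nM + NADPH 100 uM (dispensed conc.), cpd preinc 15 min RT; start with NADPH (500 uM addition) then DTNB (15 mM addition). Kinetic TNB absorbance, 405 nm filter. Four-parameter Hill fit across titration.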
Pf growth 96h: P. falciparum growth inhibition at 96 hour, primary screen for plastid delayed-death inhibitors. actives 6.9% (n = 320,000). P. falciparum luciferase reporter growth, 96 h. Potency, µM (titrated, usually from 28.7 µM), without a hit: top-dose activity change, negative = inhibition, hits mostly inhibitors; also: % is scaled to controls: 0 for no effect and ±100 for the full control effect
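Plates of compound plus infected erythrocytes (2% hematocrit, 0.05% parasitemia final) incubate 96 hours, 37 C, 5% CO2. Detection reagent added; reduced luminescence from the parasites' luciferase reporter flags inhibition.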
Starred values were filed as active, the others as inactive; ? = inconclusive; nt = no result shown. Compounds with a hit are over-represented: about 12% of the library has one in this group of screens. Unless noted, calls follow the shape of the dose curve; as a rule, active = well fitted curve in the direction sought with a large enough effect; inconclusive = small, poorly fitted or top-dose-only effect, or another doubt; inactive = no such curve, though single readings can be large; an effect the other way counts as inactive or inconclusive. Potency is read from the fitted curve at half-maximal effect.

SMILES	Pf growth 48h	SARS PLpro yeast	Sm TGR inh	Pf growth 96h
COc1ccc2ccccc2c1CNC(C)CCc1ccccc1 (centres undefined)	?	-2.8%	1.0%	-104.5%
C=CCN(CC=C)C(=O)C1CCN(S(=O)(=O)c2ccc(-n3cnnn3)cc2)CC1	2.0%	0.4%	-4.3%	0.9%
Cc1ccc(CCNC(=O)Cn2cccc2)cc1	9.5%	-6.4%	50.1µM*	-1.9%
Cc1ccc(CNC(=O)CN(c2ccc(C(C)C)cc2)S(=O)(=O)c2c(C)noc2C)cc1	-7.7%	0.2%	-6.8%	10.4µM*
CCOC(=O)c1c(NC(=O)COC(=O)c2cnc(C)cn2)sc(C(=O)N(C)C)c1C	-23.7%	-1.6%	-1.2%	-4.8%
C/C=C(/C)C(=O)O[C@@H]1c2c(ccc3ccc(=O)oc23)O[C@@H]1C(C)(C)OC(C)=O	-33.9%	-4.6%	-0.9%	5.86µM*
CSc1cc(-c2ccc(Cl)cc2)c(C(=O)NN)s1	?	4.8%	-19.4%	11.7µM*
COc1ccc(NC(=O)Cn2c(=O)n(CCCC(=O)NCc3ccccc3OC)c(=O)c3ccccc32)cc1Cl	nt	nt	9.0%	nt
O=C(O)c1cc2ccccc2c(N=Nc2cccnc2)c1O	-11.7%	-0.7%	0.3%	2.94µM*
CCN1C(=O)[C@H]2[C@@H](c3ccc(-c4ccccc4)c(OC)c3)N[C@@](CC(C)C)(C(=O)OC)[C@H]2C1=O	nt	-7.6%	nt	nt
COc1ccc(C(CNC(=O)c2cc3c(s2)CCC(C)C3)N2CCCC2)cc1 (centres undefined)	9.28µM*	2.8%	-19.9%	4.15µM*
Cc1cc(Nc2cc(F)ccc2C)nc(-n2nc(C)cc2C)n1	nt	nt	-1.2%	nt
CC(C(=O)N1CCCCC1)N1CCN(S(=O)(=O)c2ccc(Cl)cc2)CC1 (centres undefined)	?	-1.0%	-19.5%	?
COC(=O)c1c(N2C(=O)[C@H]3[C@@H](C2=O)[C@]2(C(=O)Nc4c(C)cc(C)cc42)N2CCC[C@@H]32)sc(C)c1C	?	2.6%	-19.0%	?
COc1ccc2oc(C(=O)NC(C)c3ccccn3)c(C)c2c1 (centres undefined)	nt	3.9%	nt	nt
NNc1nc2sc3c(c2c(=O)n1Cc1ccccc1)CCC3	4.4%	2.3%	-13.3%	14.6%
O=C(CN1C(=O)NC(Cc2ccccc2)C1=O)Nc1ccccc1OC(F)F (centres undefined)	5.9%	-0.3%	-3.0%	1.6%
O=C(Nc1ccc(Oc2ccccc2)cc1)c1ccc(Cn2c(=O)[nH]c3ccsc3c2=O)cc1	18.0%	-3.2%	-0.7%	13.1µM*
CCC(C)c1ccc(NC(=S)N2CCN(S(C)(=O)=O)CC2)cc1 (centres undefined)	?	-1.8%	1.6%	-27.3%
Cc1ccc(CNC(=O)c2ccc3c(c2)NC(=O)C(CS(=O)(=O)Cc2cccc(C)c2)N3)cc1 (centres undefined)	nt	nt	-2.0%	nt
CC(C)(C)c1ccc(CN2N=Nc3ccccc3S2(=O)=O)cc1	?	-1.3%	12.6µM*	?
O=C(CSc1n[nH]c(-c2ccncc2)n1)Nc1ccccc1C(F)(F)F	7.8%	0.9%	-1.7%	6.2%
CCc1ccc(-n2cnc3cc(C(=O)NCc4ccc(C)cc4)ccc32)cc1	nt	nt	-2.0%	nt
CC(C)CCn1c(=O)c2cccnc2n(CC(=O)Nc2ccccc2F)c1=O	nt	nt	2.0%	nt
CCOC(=O)C(C(=O)OCC)C(C(=O)OCC)N1CCOCC1 (centres undefined)	nt	-10.6%	0.631µM*	0.7%
SMILES	Pf growth 48h	SARS PLpro yeast	Sm TGR inh	Pf growth 96h
CN(c1ccc(C(=O)N/N=C/c2cccc([N+](=O)[O-])c2)cc1)S(=O)(=O)c1ccccc1	6.57µM*	-2.9%	0.8%	?
Cc1c(CNC(C)CCc2ccccc2)c(C(=O)O)c(C)n1Cc1ccc(F)cc1Cl (centres undefined)	nt	nt	0.2%	nt
O=C(Cn1cnc2ccccc21)NC(c1ccccc1)c1ccccc1	4.15µM*	3.4%	-14.2%	3.7µM*
CN(CCCC1CCCC1)C(=O)CC1C(=O)NCCN1Cc1ccc(F)cc1 (centres undefined)	?	13.0%	28.2µM*	?
COc1ccc(C2NC(Cc3ccccc3)(C(=O)O)C3C(=O)N(c4ccccc4OC)C(=O)C23)cc1 (centres undefined)	20.5%	-1.4%	22.4µM*	10.6%
O=C(c1ccc2nc(N3CCCCC3)sc2c1)N1CCN(Cc2ccc3c(c2)OCO3)CC1	4.15µM*	2.9%	-8.1%	21.9%
COC(=O)c1c(-c2ccc(Cl)cc2)noc1N1CCN(c2ccc(OC)cc2)CC1	nt	nt	1.2%	nt
CCOC(=O)c1[nH]c2c(c1-c1ccccc1)C(=O)CC(c1ccc(OC)c(OC)c1)C2 (centres undefined)	?	1.4%	-0.3%	10.4µM*
O=C(Nc1ccccc1C(=O)N1CCCCCC1)c1cccc(S(=O)(=O)N2CCOCC2)c1	11.7µM*	2.4%	-14.5%	?
CCc1ccc(C2c3c(oc4ccc(F)cc4c3=O)C(=O)N2c2nc(C)c(C(=O)OC)s2)cc1 (centres undefined)	nt	nt	-4.8%	nt
COc1cc(N=Nc2c(O)c3ccccc3[nH]c2=O)c(OC)cc1N=Nc1ccccc1	3.29µM*	0.6%	3.3%	2.33µM*
CCN(c1cc(C)cc(C)c1)S(=O)(=O)c1nnc(NC(=O)c2ccco2)s1	-12.1%	-1.8%	?	11.7µM*
S=C(Nc1cccnc1)Nc1ccccc1Br	-6.5%	-0.3%	6.31µM*	7.6%
CCOc1ccccc1N(CC)C(=O)Cn1ncc2c([nH]c3ccccc32)c1=O	nt	nt	-2.2%	nt
COc1cc(/C=N/NC(=O)c2ccc(-c3ccccc3)cc2)cc(OC)c1OC	?	5.9%	-0.3%	16.5µM*
CCCCn1c(N)c(N(CC(C)C)C(=O)c2cccc(S(=O)(=O)N(C)c3ccccc3)c2)c(=O)[nH]c1=O	?	-3.7%	-2.7%	?
COc1ccccc1C(=O)NCCC(=O)N1CCN(S(=O)(=O)c2ccc(Cl)cc2)CC1	?	-2.1%	-29.6%	13.1µM*
COc1ccc(-c2nc3ccccn3c2NC2CCCCC2)cc1SC1CCCCC1	11.7µM*	-1.4%	-0.3%	?
O=C(O)COc1ccccc1/C=C1\SC(=Nc2ccc(F)cc2)N(c2ccc(F)cc2)C1=O	10.4µM*	-0.1%	15.7%	?
CC(=O)Nc1ccc(S(=O)(=O)N2CCN(Cc3cccc([N+](=O)[O-])c3)CC2)cc1	-4.8%	-1.0%	0.0%	1.65µM*
COc1cccc(N2CCN(c3ccc4nnc(CCC(=O)O)n4n3)CC2)c1	nt	nt	-0.1%	nt
CC(=O)c1c(C)[nH]c(C(=O)OCC(=O)N2CCN(S(=O)(=O)c3ccc(C)cc3C)CC2)c1C	nt	25.4%	?	8.28µM*
CC(C)(C=O)C1=CC(=O)c2ccccc2C1=O	?	-113.6%	3.16µM*	?
CS(=O)(=O)N(CC(=O)NCCSCc1ccco1)c1ccc2c(c1)OCO2	-6.3%	-0.6%	?	-16.8%

High-throughput results as filed in PubChem BioAssay.
